Only some compounds are listed: those with a hit (about 2.7% of all), similar ones and a draw of the others.
Env fusion inh: inhibitors of HIV-1 Env-driven cell-cell fusion, primary screen, HeLa-JRFL effector, CEM21 target cells, luciferase | inhibition, % at 12.3 µM | actives 1.1% (n = 360,000);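 active = mean replicate inhibition score of at least 50 and every replicate individually at or above 50; inconclusive = only one of the two criteria met; inactive = mean below 50 and not all replicates reaching 50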;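 note: 0% = plate neutral controls and 100% = maraviroc near 300 nM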
GSIS activator: GLuc luminescence reporter in INS-1E cells, primary screen for activators of glucose-dependent secretion of insulin; AID 743287, 2014; actives 0.61% (n = 370,000); activation, % at 16.6 µM; INS-1E GLuc reporter insulin secretion, 2-3 h;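 active = lowest replicate activation of at least 40%, so every replicate reaches that level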;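 note: 0% = median of neutral control wells and 100% = median of IBMX positive control wells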
EWS-Fli block: EWS/Fli-driven NR0B1 reporter inhibitors, primary screen, A673 cells, NR0B1 luciferase, luminescence, MLPCN library | inhibition, % at 12.6 µM | AID 651661, 2012 | viability-normalised | actives 0.67% (n = 350,000);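 active = mean inhibition of at least 50% after viability correction, with every replicate also passing that limit; inconclusive = mean reaches 50% but only one of two replicates passes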;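 note: firefly luciferase signal divided by Alamar Blue viability fluorescence both relative to DMSO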
PGC1a acetyl inh: inhibitors of PGC1a acetylation signal, primary screen, cell-based, U2OS, AlphaScreen, inhibitor mode; AlphaScreen anti-acetyl-lysine; with virally co-expressed GCN5 acetyltransferase; inhibition, % at 15.6 µM; actives 0.17% (n = 350,000); AID 651687, 2012;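 active = every replicate shows inhibition of at least 40%; inconclusive = mean inhibition at least 40% but some replicate below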;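 note: 0% = neutral control wells and 100% = positive control wells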
PAX8 inh HTS: inhibitors of PAX8-driven TPO luciferase reporter, primary screen, RMG-I cells, single concentration; SteadyGlo, 24 h; inhibition, % at 12.6 µM; actives 1.2% (n = 360,000);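 active = mean replicate inhibition at least 60% with every replicate also reaching 60%; inconclusive = only one of the two criteria is met; inactive = mean below 60% and not all replicates reaching 60%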;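 note: luciferase light reporting Pax8 driven TPO promoter activity; plate controls were median of neutral control wells for no effect and mitoxantrone controls for full effect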
F508del corr: F508del CFTR correction, initial screen, CFBE line, single point | CFBE cells, YFP halide quenching; stimulated with forskolin plus potentiator P3; % fluorescence drop versus neutral controls | activity (quench increase), % at 7.58 µM | actives 0.36% (n = 350,000) | AID 720511, 2013;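 active = mean added fluorescence quench of at least 8% versus neutral control, with both replicates also reaching 8%; inconclusive = only one of the mean or replicate conditions met; inactive = mean below 8% and not both replicates reaching 8%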;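 note: cells transiently co-express mutant CFTR-F508del with the halide-sensitive YFP; corrector assay measuring rescue of mutant channel to the surface after 24 h compound exposure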
Active calls of the source: *; i = inactive; u = inconclusive; x = no result shown; [ ] = remark or other dose.

SMILES	Env fusion inh	GSIS activator	EWS-Fli block	PGC1a acetyl inh	PAX8 inh HTS	F508del corr
COC(=O)C1=C(C)N(Cc2ccccc2)C(=NCc2ccccc2)N[C@H]1c1cccc(C(F)(F)F)c1	x	x	x	1	x	x
NC(N)=N/N=C/c1ccccc1	1	x	x	x	x	x
Cc1ccc(S(=O)(=O)N2CCCCC2)cc1C(=O)OCC(=O)N1c2ccccc2NC(=O)C1(C)C	u	8	13	0	-3	1
CC(=O)/C(N=Nc1ccc(C(=O)O)cc1)=C(\C)O	-16	36	5	0	19	3
CC1Cc2nc(SCC(=O)NCc3ccccc3)n(Cc3ccccc3)c(=O)c2S1 (configuration not stated)	72*	-27	0	3	17	2
COc1ccc(-c2ccc3c(c2)O[C@H](CN(C)CC2CCOCC2)[C@H](C)CN([C@H](C)CO)S3(=O)=O)cc1	5[16.7 µM]	18	14	-6	x	-1
C=CCn1c(-c2csc(-c3ccc(OC)c(OC)c3)n2)n[nH]c1=S	-17	83*	10	9	-10	4
C[C@@H]1CCCCO[C@@H](CN(C)C(=O)c2ccccc2)[C@H](C)CN([C@H](C)CO)C(=O)c2cc(NS(=O)(=O)c3cccs3)ccc2O1	-1[16.7 µM]	-11	2	x	7	5
C[C@H](CO)N1C[C@H](C)[C@@H](CN(C)Cc2ccc(Cl)c(Cl)c2)OCCCC[C@H](C)Oc2ccc(NS(=O)(=O)c3cccs3)cc2C1=O	15[16.7 µM]	-16	10	20	71*	2
CC(=O)Oc1ccccc1Cn1c(C)c(C(=O)NCc2cccc(Cl)c2)sc1=O	59*	-28	3	x	21	-1
CCCC#Cc1ccc2c(c1)O[C@H](CN(C)S(=O)(=O)c1cccc(F)c1)[C@H](C)CN([C@@H](C)CO)S2(=O)=O	64*[16.7 µM]	-7	13	3	x	-1
O=[N+]([O-])c1ccccc1Sc1nccn1Cc1ccccc1	-31	54*	x	x	-27	x
C[C@@H]1CCCCO[C@H](CN(C)Cc2ccc(C(F)(F)F)cc2)[C@@H](C)CN([C@@H](C)CO)C(=O)c2cc(NS(=O)(=O)c3ccccc3)ccc2O1	-31[16.7 µM]	-27	24	-2	88*	1
CC(C)CC#Cc1ccc2c(c1)O[C@H](CN(C)S(=O)(=O)c1cccc(F)c1)[C@H](C)CN([C@@H](C)CO)S2(=O)=O	45[16.7 µM]	-18	44	-7	x	4
COc1ccc(C2C(C(=O)Nc3cc(OC)c(OC)c(OC)c3)c3ccccc3C(=O)N2C)cc1 (configuration not stated)	-183	14	60*	-7	25	0
CC(C)NC(=O)Nc1ccc2c(c1)C(=O)N([C@H](C)CO)C[C@H](C)[C@@H](CN(C)C(=O)CCC(F)(F)F)OCCCC[C@@H](C)O2	8[16.7 µM]	39	x	-7	-1	-1
CS(=O)(=O)c1ccc(Cl)c(NC(=O)COC(=O)Cc2c[nH]c3ccccc23)c1	x	52*	9	5	8	-4
Cc1ccc(SCCNC(=O)c2ccc(C)c(S(=O)(=O)Nc3cccc(C)c3)c2)cc1	x	-33	x	-12	x	x
C[C@@H]1CN([C@@H](C)CO)C(=O)c2cc(/C=C/c3ccccc3)cnc2O[C@H]1CN(C)Cc1cccnc1	5[16.7 µM]	-5	0	-11	x	0
O=C(c1ccc(F)cc1)N1CC(=O)N2[C@H](CO)[C@H](c3ccc(-c4cccnc4)cc3)[C@H]2C1	x	2	14	6	2	1
CCCC(=O)Nc1ccc2c(c1)C(=O)N(C)[C@@H]1CC[C@@H](CC(=O)NCCOC)O[C@@H]1CO2	-3[16.7 µM]	3	-1	4	-7	-2
Cc1ncccc1C(=O)N1CCCC(C(=O)c2ccc3c4c(cccc24)CC3)C1 (configuration not stated)	90*	-8	6	x	-10	-1
Cc1ccc2c(c1)N(Cc1ccccc1)C(=O)C(C)S2 (configuration not stated)	-1	-14	-1	-3	2	-4
Cc1cc(Br)cc(/C=N/NC(=O)c2ccc3c(c2)OCO3)c1O	4	7	-46	x	-3	9.3*
N#Cc1c(-c2ccc(F)cc2)c(-c2ccc(F)cc2)nn(CCO)c1=O	8	-27	39	-34	37	18*
SMILES	Env fusion inh	GSIS activator	EWS-Fli block	PGC1a acetyl inh	PAX8 inh HTS	F508del corr
O=C(Nc1ccc(F)cc1)N1CCCCN2[C@H](C1)[C@H](c1ccc(-c3cccc(F)c3)cc1)[C@@H]2CO	x	-22	-7	6	-17	8.9*
O=C(N[C@@H]1CC[C@H](CCNC(=O)C2CCC2)O[C@H]1CO)c1ccccn1	10[16.7 µM]	29	-2	5	-7	0
COc1ccccc1C(OC(=O)c1cccs1)C(=O)NCC1CCCO1 (configuration not stated)	-35	57*	x	7	x	x
CS(=O)(=O)N(CC(=O)Nc1ccc(F)cc1F)C1CCCCC1	-160	-4	9	9	2	-1
COc1cc(CN(C)c2ccc(S(=O)(=O)N3CCCC3)cn2)ccc1OC(F)F	5	44*	7	x	x	2
Cc1noc(C)c1S(=O)(=O)Nc1ccc2c(c1)CC(=O)N([C@@H](C)CO)C[C@H](C)[C@H](CN(C)C)O2	x	28	-5	1	0	-3
O=C(C1=NN(c2ccccc2)C(=O)CC1)N1CCc2ccccc2C1	3	113*	3	-9	13	3
CN1c2ccc(-c3ccccc3)cc2[C@@H]2[C@@H](CCN2C(=O)NC2CCCCC2)[C@H]1CO	x	-16	2	x	x	3
C[C@H](CO)N1C[C@H](C)[C@@H](CN(C)Cc2ccc(C(=O)Nc3ccccc3N)cc2)Oc2c(NC(=O)c3nc4ccccc4s3)cccc2C1=O	x	14	-2	-7	x	1
COC(=O)c1sccc1NC(=O)COc1ccc(C)cc1	-6	-5	-50	x	-20	0
C[C@H]1CN([C@@H](C)CO)S(=O)(=O)c2ccc(-c3ccc(F)cc3)cc2O[C@@H]1CN(C)Cc1cccc(F)c1	39[16.7 µM]	-8	38	15	x	-1
CCOC(=O)c1c(CSc2ccc(CC)cc2)oc2ccc(O)c(CN(C)C)c12	56*	786	30	x	29	-1
C[C@H]1C[C@H]2[C@@H]3CCC4=CC(=O)C=C[C@]4(C)[C@@]3(Cl)[C@@H](O)C[C@]2(C)[C@@]1(O)C(=O)CO	i	-13	3	1	5	6
C[C@H]1CN([C@@H](C)CO)C(=O)Cc2cc(NC(=O)CCCCCC(=O)Nc3ccccc3N)ccc2O[C@H]1CN(C)C(=O)Nc1cccc2ccccc12	x	5	34	4	14	1
Cc1cccc(N2CCN(C(=O)CCCSc3nc4ccccc4[nH]3)CC2)c1C	74*	-23	x	3	x	x
